Hits are enriched below; roughly 19% of the tested compounds scored in any of these assays.
HT1080NT lethal: qHTS for induction of synthetic lethality in tumor cells producing 2HG: qHTS for the HT-1080-NT fibrosarcoma cell line; HT-1080-NT fibrosarcoma viability, CellTiter-Glo ATP luminescence, 48 h; 360,000 compounds, 1.6% hits; Potency, µM (titrated, usually from 46.1 µM), hits mostly cytotoxic;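 further: NT is the 2HG producing partner of a matched IDH1 knockdown line; nearly all actives have a fitted effect of over 55% in size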
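A 48-hour cytotoxicity screen used HT-1080-NT cells plated 2 hours before compound delivery. ATP-based CellTiter-Glo luminescence measured viability, normalized to DMSO and no-cell controls.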
KB-V1 cytotox: qHTS assay for MDR1-selective chemotherapeutics: Primary screen using the drug-selected MDR subline cells KB-V1. 400,000 compounds, 3.4% hits. AID 1347076, 2019. Potency, µM (series often up to 46.1 µM), actives largely listed as cytotoxic. KB-V1 MDR cells viability, CellTiter-Glo, 72 h; further: nearly all actives have a fitted effect of over 60% in size
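KB-V1 cells (P-gp-expressing MDR subline of KB-3-1) in phenol-red-free DMEM with 10% FBS were exposed to library compounds over a concentration series for 72 h at 37 degrees C. Viability read by CellTiter-Glo luminescence; concentration-effect curves fitted after normalization.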
KB-3-1 tox: qHTS assay for MDR1-selective chemotherapeutics: Primary screen using the parental adenocarcinoma cell KB-3-1; KB-3-1 viability, CellTiter-Glo ATP luminescence, 72 h; Potency, µM (doses to about 46.1 µM), hits mostly cytotoxic; 400,000 compounds, 1.4% hits; further: nearly all actives have a fitted effect of over 60% in size
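Parental KB-3-1 viability, qHTS format: 72 h compound exposure, 37 °C; CellTiter-Glo; media-only wells and DMSO plates as controls; concentration-effect fits on corrected data.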
DT40 TDP1 no CPT: qHTS for Inhibitors of human tyrosyl-DNA phosphodiesterase 1 (TDP1): qHTS in cells in absence of CPT; Potency, µM (highest dose often 46.2 µM), actives largely listed as inhibitors; 420,000 compounds, 15% hits; AID 686978, 2013; DT40 Tdp1-/- hTDP1 cells, no CPT, ATP luminescence, 48 h; further: nearly all actives have a fitted effect of over 55% in size
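Growth kinetics read by CellTiter-Glo luminescence after ≥48 hr at 37 °C. Cells: DT40 Tdp1-/- stably carrying human TDP1, 400 per well, compound exposure in the absence of CPT (DMSO vehicle).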
HT1080 IDH1KD tx: qHTS for induction of synthetic lethality in tumor cells producing 2HG: qHTS for the HT-1080-IDH1KD cell line. HT-1080 IDH1 knockdown viability, ATP luminescence, 48 h. Potency, µM (doses to about 46.1 µM), most hits filed as cytotoxic. 360,000 compounds, 2% hits
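CellTiter-Glo luminescence after 48 h compound exposure at 37 degrees C of IDH1-knockdown HT-1080 cells in 5% FBS RPMI. %Activity scaled between DMSO wells and cell-free media wells, with curves fitted and assigned curve classes.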
DT40 TDP1 CPT: qHTS for Inhibitors of human tyrosyl-DNA phosphodiesterase 1 (TDP1): qHTS in cells in presence of CPT; chicken DT40 Tdp1-/-;hTDP1 cells + 20 nM CPT, ATP luminescence, 48 h; Potency, µM (top dose mostly 46.2 µM), actives largely listed as inhibitors; 420,000 compounds, 12% hits; further: nearly all actives have a fitted effect of over 55% in size
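Cell growth measured by CellTiter-Glo luminescence after a minimum 48 h, 37 C compound exposure with 20 nM CPT in Tdp1-knockout DT40 cells stably expressing hTDP1, seeded 400/well; qHTS titration format.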
Hits are given with their value; n = inactive; u = inconclusive; x = no result given; ! = repeats disagree; [ ] = another dose, or the depositor's remark. The call rests on the fitted dose curve; in most records, active means well fitted curve in the direction sought with a large enough effect; inconclusive means small, poorly fitted or top-dose-only effect, or another doubt; inactive means no such curve, though single readings can be large; an effect the other way counts as inactive or inconclusive.

SMILES	HT1080NT lethal	KB-V1 cytotox	KB-3-1 tox	DT40 TDP1 no CPT	HT1080 IDH1KD tx	DT40 TDP1 CPT
CC1(C)C(O)CC(=O)[C@]2(C)C1CC(=O)[C@]1(C)C2CC[C@@]2(C)C(c3ccoc3)OC(=O)C3O[C@@]321 (stereo partly specified)	x	x	x	n	x	n
Cc1ccc(Cn2cccc(C(=O)Nc3cc([N+](=O)[O-])ccc3C)c2=O)cc1	x	u	u	u	x	n
CC(=O)O[C@@H]1CC[C@]2(C)C3CC[C@]4(C)C(=O)[C@H](O)CC4C3[C@@H](OC(C)=O)C[C@H]2C1 (stereo partly specified)	n	n	n	u	n	u
CC[C@@]1(C(=O)OC)N[C@H](CN(C)C(=O)c2ccc(C(C)(C)C)cc2)[C@@H]2C(=O)N(Cc3ccccc3)C(=O)[C@@H]21	n	u	n	16µM	n	u
CC(C)[C@H](NC(=O)[C@H](CCC(=O)O)NC(=O)[C@H](Cc1ccccc1)NC(=O)[C@H](C)NC(=O)[C@@H](N)Cc1ccc(O)cc1)C(=O)N[C@H](C(=O)NCC(N)=O)C(C)C	x	x	x	n[4.12 µM]	x	u
O=[N+]([O-])c1ccc(-[n+]2c(-c3ccccc3)cc(-c3ccccc3)cc2-c2ccccc2)cc1	u	n	n	20.6µM	u	u
Nc1cccc(SC2CC(=O)N(c3ccc(Cl)cc3C(=O)c3ccccc3)C2=O)c1 (stereo unspecified)	n	u	u	21µM	n	u
Cc1c(C(=O)Nc2ccccc2Cl)oc2ccc(S(=O)(=O)N3CCCCC3)cc12	x	n	n	16.4µM	x	20.6µM
c1ccc2c(c1)sc1ccccc12	x	x	x	n	x	u
O=C1OC2(c3cc(Br)c(O)cc3Oc3c2cc(Br)c(O)[c]3[Hg])c2ccccc21 (stereo unspecified)	x	x	x	3.6µM	x	4.5µM
CCCCCCC(=O)N/N=C/c1c(O)n(CCc2ccccc2)c(=O)[nH]c1=O	n	n	u	18µM	u	u
Cc1ccc2nc(N3CCC(C(=O)N4CCC5(CC4)OCCO5)CC3)sc2c1	n	u	n	u	n	u
Oc1ccc(Cl)c(Cl)c1Cl	n	n	n	n	n	n
COc1ccc(CNCCc2ccccc2F)c(OC)c1C	n	n	n	23µM	n	15µM
C=C[C@H]1CN2CC[C@H]1C[C@H]2c1[nH]c2ccccc2c1CCO	x	x	x	n	x	n
COc1ccccc1OP(=O)(Nc1cccnc1)Oc1ccccc1OC	u	9.2µM	u	12µM	u	u
CN1CCN(c2cn[nH]c(=O)c2Cl)CC1	n	u	n	n	n	n
CCc1nc2ccc(C(=O)N3CCN(C(=O)c4ccco4)CC3)cn2c1N(C)Cc1ccc(OC)cc1	u	n	n	u	n	u
CCCCC/C(=N\O)c1c[nH]c2ccccc12	n	n	n	n	n	n
N#Cc1ccc(NC(=O)CN2CCN(C(=O)c3cccs3)CC2)cc1Cl	n	u	n	16µM	n	u
Cc1c(C(=O)NCCC2=CCCCC2)oc2ccc(S(=O)(=O)N3CCC4(CC3)OCCO4)cc12	n	16.4µM	u	23.1µM	n	18.4µM
CCOc1ccc2nc(N3CCC(C(=O)N4CCC5(CC4)OCCO5)CC3)sc2c1	n	2.9µM	u	u	n	u
COC(=O)C(O)(c1ccc(NC(=S)NC(=O)c2ccc(Cl)cc2Cl)cc1)C(F)(F)F (stereo unspecified)	n	18.4µM	u	14.6µM	n	u
CC1(C)CC(CCNCc2ccc3c(c2)OCO3)(Cc2ccccc2)CCO1 (stereo unspecified)	n	n	n	18.4µM	n	u
CN1C(=O)NC(=O)C2(CCCC2)C1=O	n	n	n	n	n	n
SMILES	HT1080NT lethal	KB-V1 cytotox	KB-3-1 tox	DT40 TDP1 no CPT	HT1080 IDH1KD tx	DT40 TDP1 CPT
CN1[C@@H]2CC[C@H]1CC(OC(c1ccc(F)cc1)c1ccc(F)cc1)C2 (stereo partly specified)	x	x	x	9.4µM	x	6.7µM
CC1=C(O)C(=O)C=C2C1=CC=C1[C@]2(C)CC[C@@]2(C)C3C[C@](C)(C(=O)O)CC[C@@]3(C)CC[C@@]12C (stereo partly specified)	x	x	x	0.82µM	x	1.03µM
CC(C(=O)c1c[nH]c2ccccc12)N1CCc2ccccc2C1 (stereo unspecified)	n	n	u	u	n	16µM
C=C1C(=O)O[C@@H]2C[C@@H](C)[C@@H]3C=CC(=O)[C@@]3(C)[C@@H](OC(C)=O)[C@H]12	6.51µM	14.6µM	u	0.651µM	4.61µM	0.82µM
COc1ccccc1CNc1nc(NCc2ccccc2SC)c2sccc2n1	u	u	u	6.5µM	18µM	6.5µM
CCCCn1c(O)c(C(C)=NCc2cc(OC)cc(OC)c2)c(=O)[nH]c1=O	n	u	n	u	n	u
COc1cc(C2c3cc4c(cc3C(O)C3COC(=O)C23)OCO4)cc(OC)c1O (stereo unspecified)	x	x	x	0.206µM	x	0.259µM
CCOC(=O)[C@]12Cc3cc(C)ccc3[C@H]1N(C(C)C)C(=O)c1ccccc12	12µM	n	4.1µM	6.5µM	26µM	10µM
Cc1ccc(S(=O)(=O)N(c2cc(Cl)c(O)c(Cl)c2)P(=O)(OC(C)C)OC(C)C)cc1	n	n	u	n	n	n
c1coc(CNCCc2c[nH]c3ccccc23)c1	n	n	n	n	n	n
COC(=O)C1C2c3ccccc3C(c3ccccc32)C1(C)C(=O)OC (stereo unspecified)	n	n	n	n	n	n
O=P(Nc1ccccc1)(Nc1ccccc1)Oc1ccc(Cl)cc1	n	u	n	n	u	n

Source: PubChem
